PubChem BioAssay (Tox21)
Results filed as inconclusive are left out. Entries that show only a call come without a potency. Activity calls are given as the source filed them. Unless noted, the call rests on the fitted dose curve.

assay: qHTS assay to identify small molecule agonists of the endoplasmic reticulum stress response signaling pathway - cell viability counter screen (AID 1159517); conditions: ESRE-bla HeLa viability, CellTiter-Glo luminescence, 5 h; series mostly up to 61 µM;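 further: HeLa cells carrying an ER stress response element beta-lactamase reporter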
Method in brief: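 ESRE-bla HeLa cells (1,500/well) were plated overnight at 37 C and exposed to compounds for 5 hr. After the 2 hr beta-lactamase substrate read, CellTiter-Glo went into the same wells, and luminescence was read after 30 min at room temperature.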
Further: nearly all actives have a fitted effect of over 50% in size.

| SMILES | outcome |
| --- | --- |
| COC(=O)c1ccccc1C(=O)OC | inactive |
| O=c1n(Cl)c(=O)n(Cl)c(=O)n1Cl | inactive |
| Oc1ccccc1Cl | inactive |
| O=C1CCCN1 | inactive |
| Clc1ccc(Cl)cc1 | inactive |
| O=c1[nH]c(=O)[nH]c(=O)[nH]1 | inactive |
| CNC(=O)Oc1ccccc1OC(C)C | inactive |
| CC(=O)C=C(C)C | inactive |
| CCOC(=O)c1ccccc1C(=O)OCC | inactive |
| C1CC2OC2CC1C1CO1 (stereo unspecified) | inactive |
| COC(=O)NC(=S)Nc1ccccc1NC(=S)NC(=O)OC | inactive |
| COC(=O)c1ccccc1N | inactive |
| Cc1ccc(N)cc1N | inactive |
| [O-][Cl+2]([O-])O | inactive |
| O=[N+]([O-])c1ccccc1 | inactive |
| O=NN1CCCC1 | inactive |
| O=NN1CCCCCCC1 | inactive |
| CN(C)CCO | inactive |

| SMILES | outcome |
| --- | --- |
| CCC[CH2][Sn]([Cl])([Cl])[Cl] | inactive |
| C#CCN(C)[C@H](C)Cc1ccccc1 | inactive |
| CC(C)NC(=O)N1CC(=O)N(c2cc(Cl)cc(Cl)c2)C1=O | inactive |
| c1ccc(-c2ccccc2)cc1 | inactive |
| Cc1cc(Cl)ccc1O | inactive |
| CCC[N+](=O)[O-] | inactive |
| Cc1ccc([N+](=O)[O-])cc1C | inactive |
| C=CC(N)=O | inactive |
| C=CCO | inactive |
| CC1OC(C)OC(C)O1 (stereo unspecified) | inactive |
| C[C@]12CC[C@H]3[C@@H](CC[C@@]45O[C@@H]4C(O)=C(C#N)C[C@]35C)[C@@H]1CC[C@@H]2O | inactive |
| O=S(=O)(c1ccc(Cl)cc1)c1cc(Cl)c(Cl)cc1Cl | inactive |
| Nc1ccc(Br)cc1 | inactive |
| COc1ccc2c3c1O[C@H]1[C@@H](O)C=C[C@H]4[C@@H](C2)N(C)CC[C@@]341 | inactive |
| O=[N+]([O-])c1ccc(Oc2ccc(Cl)cc2Cl)cc1 | inactive |
| CC(C)(C)OOC(C)(C)C | inactive |
| Cc1ccccc1O | inactive |
| c1ccc(OP(Oc2ccccc2)Oc2ccccc2)cc1 | inactive |

assay: qHTS assay to identify small molecule antagonists of the retinoid-related orphan receptor gamma (ROR-gamma) signaling pathway - cell viability counter screen (AID 1159520; active means well fitted cell-killing curve with a large enough effect in the repeat runs); conditions: Tet-on RORgamma CHO cells viability, ATP luminescence, 16 h; series mostly up to 92.4 µM
Method in brief: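 Cytotoxicity was read from cellular ATP (CellTiter-Glo luminescence) after 16 hr at 37 C with 1 uM doxycycline induction. The inducer was added 2 hr after compound transfer to Tet-on ROR gamma CHO cells.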

| SMILES | Potency |
| --- | --- |
| COC(=O)c1ccccc1C(=O)OC | inactive |
| O=c1n(Cl)c(=O)n(Cl)c(=O)n1Cl | inactive |
| Oc1ccccc1Cl | inactive |
| O=c1[nH]c(=O)[nH]c(=O)[nH]1 | inactive |
| CNC(=O)Oc1ccccc1OC(C)C | inactive |
| CC(=O)C=C(C)C | inactive |
| CCOC(=O)c1ccccc1C(=O)OCC | inactive |
| C1CC2OC2CC1C1CO1 (stereo unspecified) | inactive |
| COC(=O)c1ccccc1N | inactive |
| Cc1ccc(N)cc1N | inactive |
| [O-][Cl+2]([O-])O | inactive |
| O=[N+]([O-])c1ccccc1 | inactive |
| O=NN1CCCC1 | inactive |
| O=NN1CCCCCCC1 | inactive |
| CCC[CH2][Sn]([Cl])([Cl])[Cl] | inactive |
| C#CCN(C)[C@H](C)Cc1ccccc1 | inactive |
| CC(C)NC(=O)N1CC(=O)N(c2cc(Cl)cc(Cl)c2)C1=O | inactive |
| C=CC(N)=O | inactive |
| C=CCO | inactive |
| CC1OC(C)OC(C)O1 (stereo unspecified) | inactive |
| C[C@]12CC[C@H]3[C@@H](CC[C@@]45O[C@@H]4C(O)=C(C#N)C[C@]35C)[C@@H]1CC[C@@H]2O | inactive |
| O=S(=O)(c1ccc(Cl)cc1)c1cc(Cl)c(Cl)cc1Cl | inactive |
| COc1ccc2c3c1O[C@H]1[C@@H](O)C=C[C@H]4[C@@H](C2)N(C)CC[C@@]341 | inactive |
| O=[N+]([O-])c1ccc(Oc2ccc(Cl)cc2Cl)cc1 | inactive |
| c1ccc(OP(Oc2ccccc2)Oc2ccccc2)cc1 | inactive |
